This assay concerns MIWI (PIWIL1) piRISC loaded with L1MC piRNA (30 nt). Kind of assay: pre-steady-state target cleavage rate (min^-1); MIWI and MILI are mouse PIWI proteins and EfPiwi is from a freshwater sponge; tags in brackets are library labels; higher = faster piRNA-guided slicing of the target. The conditions noted are these: guide: L1MC piRNA 5'p-UAACUAAAUACUAUGCAAGCUGUAGGUCCU
In a few lines:
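The method was Cleave-'n-Seq, in which uncleaved targets from a transcribed, DNA-blocked target RNA library were sequenced after exposure to active affinity-purified piRISC carrying one synthetic guide, with or without GTSF1 partner protein. Reactions contained 0.1 nM library, 1 nM piRISC and, where present, 500 nM GTSF1 in HEPES–potassium acetate buffer at 33 °C for 0–8 or 0–960 min. Reads were normalised to depth and to weakly complementary targets, three trials were pooled, and k3 was capped at 0.0001 min^-1. The pre-steady-state cleavage rate came from a burst-and-steady-state fit.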

Setting [1] is: auxiliary factor: 500 nM mouse GTSF1.
The mark [2] stands for this setting: auxiliary factor: none (no GTSF1).

Here are results for 39 sequences from the supplement of paper PMC10338343.

± gives the standard deviation. The full ranking holds about 8,200 sequences; the median of “pre-steady-state target cleavage rate” is about 0.024, and the highest 2% start at about 1.3. The full list was thinned out, with the highest values kept by preference.

As for UCCUGGAUGUCGAUGCAUAGUAUUUAGUGA, under setting [1], the “pre-steady-state target cleavage rate” value came out at 0.0103 ± 0.0037. Consider UGGACGAUCAGCUUGCAUAGUAUUUAGUAA, for which the “pre-steady-state target cleavage rate” value by setting is: under setting [1], 0.953 ± 0.064; under setting [2], 0.0656 ± 0.013. The like results for UCGACCAACAGCUUGCAUUGUAUUUAGUUA were, in that order, 0.973 ± 0.028 and 0.0383 ± 0.008. Turning to UGGACCUAGUCCUUGCAUAGUAUUUACAAA, under setting [1], the “pre-steady-state target cleavage rate” value turned out to be 0.0221 ± 0.0084.

With UCCUCCUACAGCUUGGAUAGUAUUUAGAUA, the “pre-steady-state target cleavage rate” value is, setting by setting: under setting [1], 0.372 ± 0.039; under setting [2], 0.00865 ± 0.0019.

Turning to UCGUCCUACAGCUUGGAUAGUAUUUAGUUA, the “pre-steady-state target cleavage rate” value is 1.56 ± 0.048 under setting [1] and 0.0586 ± 0.0084 under setting [2]. The like results for ACGACGUACAGCUUGCAUAGUAUUUAGUUA were, in that order, 1.55 ± 0.071 and 0.077 ± 0.013.

With UCCACCAACAGCUAGCAUAGUAUUUAGUUA, the “pre-steady-state target cleavage rate” value runs as follows: under setting [1], 0.97 ± 0.033; under setting [2], 0.0197 ± 0.0045. For the sequence UCCAACUACAGCUUGCAUAGUAUUUAGUUA, the “pre-steady-state target cleavage rate” value under setting [1] was 0.646 ± 0.038 and the “pre-steady-state target cleavage rate” value under setting [2] stood at 0.0478 ± 0.0076. The like results for UCCUCCUACGCUUGCAUAGUAUUUAGUUA were, in that order, 1.24 ± 0.045 and 0.0478 ± 0.0094.

On to UGGACCUACAGCUUGCAUAGAAUUUUCAAA, for which the “pre-steady-state target cleavage rate” value under setting [1] was found to be 0.239 ± 0.048. As for UGGACCUACUGCUUGCAUAGUAUUUAGUAA, the “pre-steady-state target cleavage rate” value under setting [1] came to 0.708 ± 0.039 and the “pre-steady-state target cleavage rate” value under setting [2] turned out to be 0.0421 ± 0.008. UCCAGGAACAGCUUGCAUAGUAUUUACAAA: the “pre-steady-state target cleavage rate” value by setting is: under setting [1], 0.328 ± 0.041; under setting [2], 0.00665 ± 0.0019. The like results for UCGACCUACGCUUGCAUAGUAUUUAGUUA were, in that order, 1.45 ± 0.052 and 0.0463 ± 0.0093. The like results for UGGACCUACAGCCUGCAUAGUAUUUAGUUA were, in that order, 1.34 ± 0.048 and 0.0741 ± 0.013.

On to UCCUGGAUCAGCUUGAUAGUAUUUAGUUA, for which the “pre-steady-state target cleavage rate” value runs as follows: under setting [1], 0.0664 ± 0.007; under setting [2], 0.00393 ± 0.0017.

As to UCCUGGAUGUGCUAGCAUAGAAUUUAGUUA, the “pre-steady-state target cleavage rate” value under setting [1] came out at 0.00695 ± 0.0028.

Turning to UCCUCCUUCUGCUUGCAUAGUAUUUAGUUA, the “pre-steady-state target cleavage rate” value is, setting by setting: under setting [1], 1.18 ± 0.038; under setting [2], 0.0546 ± 0.0091. The like results for UCCUCGUACAGCUUGGAUAGUAUUUAGUUA were, in that order, 1.22 ± 0.062 and 0.0636 ± 0.011.

As for UCGACCUACUGCUUGCAUAGUAUUUAGUUA, the “pre-steady-state target cleavage rate” value is, setting by setting: under setting [1], 1.41 ± 0.035; under setting [2], 0.0694 ± 0.011. The like results for AGGACGAUCAGCUUGCAUAGUAUUUAGUUA were, in that order, 1.43 ± 0.068 and 0.0865 ± 0.016. The like results for UCGACCUACCAGCUUGCAUAGUAUUUAGUUA were, in that order, 1.29 ± 0.064 and 0.0725 ± 0.016. The like results for UCCUGCUACAGCUUGCAUAGUGUUUAGUUA were, in that order, 0.648 ± 0.045 and 0.0278 ± 0.0045. Turning to UCCUGGAUGAGCUUGCAUACUAUUUAGAUA, the “pre-steady-state target cleavage rate” value was found to be 0.0538 ± 0.017 under setting [1] and 0.00863 ± 0.0041 under setting [2]. For UCCUGCUACAGCUUGCUUAGUAUAUAGUUA, the “pre-steady-state target cleavage rate” value by setting is: under setting [1], 0.404 ± 0.038; under setting [2], 0.0128 ± 0.0044.

In the case of AGGACCUACAGCUUGCUUAGUAUUUAGAAA, the “pre-steady-state target cleavage rate” value stood at 0.486 ± 0.063 under setting [1] and 0.00737 ± 0.0028 under setting [2]. For UCCUCGUACAGCUUGCAUAGUAAUUAGUUA, the “pre-steady-state target cleavage rate” value came out at 0.952 ± 0.032 under setting [1] and 0.029 ± 0.007 under setting [2]. The like results for UCCUGGAACAGCUUGCAUAGUUUUUAGUAA were, in that order, 0.191 ± 0.025 and 0.0332 ± 0.01.

On to UCGACCUACAGGUUGGAUAGUAUUUAGUUA, for which the “pre-steady-state target cleavage rate” value was determined as 1.16 ± 0.11 under setting [1] and 0.0308 ± 0.0056 under setting [2]. With UCCUGGAUGUCCUUGCAUAGUAUAUUGUUA, the “pre-steady-state target cleavage rate” value under setting [1] stood at 0.00947 ± 0.0039.

As to UCCUCCUACUGCUUGCAUAGUAUAUAGUUA, the “pre-steady-state target cleavage rate” value amounted to 0.472 ± 0.026 under setting [1] and 0.0228 ± 0.0045 under setting [2]. The like results for UCCUCCUACAGCUUGCAUUGUAUUUAGUUA were, in that order, 0.952 ± 0.034 and 0.0245 ± 0.0055. Regarding UCGACGAUCAGCUUGCAUAGUAUUUAGAAA, the “pre-steady-state target cleavage rate” value runs as follows: under setting [1], 0.494 ± 0.05; under setting [2], 0.0104 ± 0.0033. On to UCGACCUACACCUUGGAUAGUAUUUAGUUA, for which the “pre-steady-state target cleavage rate” value is, setting by setting: under setting [1], 0.854 ± 0.076; under setting [2], 0.0364 ± 0.0044. The like results for UCCUCCUACAGCUUGGCAUAGUAUUUAGUUA were, in that order, 0.831 ± 0.11 and 0.0114 ± 0.0021. The like results for UCCUGGAUGUGCUUGGAUAGUAUUAAGUUA were, in that order, 0.0897 ± 0.022 and 0.00634 ± 0.0041. The like results for UCCACCUACAGCUUGCUUAGAAUUUAGUUA were, in that order, 0.2 ± 0.025 and 0.00583 ± 0.0018. For the sequence AGGACCAACAGCUUGCAUAGUAUUUAGUUA, the “pre-steady-state target cleavage rate” value by setting is: under setting [1], 1.4 ± 0.05; under setting [2], 0.122 ± 0.021.

Consider UCCACCUACAGCUUGCAUAGUAUUUUCUAA, for which the “pre-steady-state target cleavage rate” value under setting [1] is 0.361 ± 0.048.
